# hgDAF-12 ag: H. glycines DAF-12 receptor agonists, primary screen, cell-based, luminescence, HEK293, GAL4 fusion, UAS-luciferase | Nuclear hormone receptor DAF-12 (Heterodera glycines), GAL4 fusion | HEK293 GAL4-hgDAF12 UAS-luciferase reporter, agonist luminescence; normalized to butyrate control | activation, % at 6.8 µM | actives 1.8% (n = 370,000) | AID 687014, 2013;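 active means activation above a cutoff set at the mean of all screened compounds plus 3 SD, cut at about 10% in these data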
# NF-kB expr up: activators of NF-kB expression in neurons, primary screen, cell-based, HTS. human neuronal cells, NF-kB reporter expression; active compounds read high. fold change at 12.5 µM. actives 1.6% (n = 190,000). AID 1239, 2008; in the data active means fold change above about 3.3
# APP 5'UTR act: activators of APP 5'UTR luciferase reporter, primary screen, SH-SY5Y cells; SH-SY5Y APP 5'UTR luciferase reporter, luminescence; zero percent = DMSO vehicle wells; activation, % at 2 µM; actives 1% (n = 190,000); AID 1276, 2008;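 active means activation above a set limit, based on mean plus 3 SD of controls, cut at about 140% in these data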
# ssDAF-12 act: S. stercoralis DAF-12 nuclear receptor activators, primary screen, cell-based, luminescence, HEK293, GRIP1 co-expression, lit1-tk-luc; HEK293 ssDAF-12/GRIP1 lit1-tk-luc reporter; % of 3 µM dafachronic acid response; AID 652126, 2013; Nuclear hormone receptor DAF-12 (Strongyloides stercoralis); activation, % at 6.8 µM; actives 1% (n = 370,000);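 active means activation above the mean over all tested compounds plus 3 SD, cut at about 0.9% in these data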
# hcDAF-12 act: H. contortus DAF-12 nuclear receptor activators, primary screen, cell-based, luminescence, HEK293, lit1-tk-luc reporter | HEK293 hcDAF-12 lit1-tk-luc reporter; 0% DMSO, 100% Δ7-dafachronic acid | activation, % at 6.8 µM | actives 1.4% (n = 370,000) | AID 652067, 2013;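 active means activation above the mean of all tested compounds plus 3 SD, cut at about 5.5% in these data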
# Numbers stand for hits; 0 = inactive; - = not tested or not shown. The list is not random: actives were taken first. Their share in the collection is about 3.4%.
SMILES,hgDAF-12 ag,NF-kB expr up,APP 5'UTR act,ssDAF-12 act,hcDAF-12 act
Brc1ccc(-c2csc(-c3c[nH]c4ccccc34)n2)cc1,0,0,0,0,0
CSc1ccccc1OCc1cc(C(=O)N2CCN(c3ccccc3)CC2C)no1 (centres undefined),0,-,-,0,0
Clc1cccc(N=NN2CCOCC2)c1Cl,0,-,-,1.7,0
COc1ccc(C(=O)OCC(=O)c2c[nH]c3ccccc23)c(OC)c1,0,-,-,1.7,0
C=CCn1c(SCC(=O)c2ccc(F)cc2)nnc1-c1ccc2c(c1)OCO2,0,0,0,1.3,0
CC(=O)NC(=S)Nc1ccc2oc(-c3cc(F)c(F)cc3Cl)nc2c1,0,0,170,0,0
CCNC(=O)N(C)[C@H]1C[C@H]2c3[nH]c4c(-c5cccc(C)c5)cccc4c3CCN2C(=O)[C@H]1[C@H](C)O,0,-,-,0,0
CCn1c(SCC(=O)Nc2ccccc2-c2ccccc2)nnc1-c1cnccn1,0,-,-,0,0
COC(=O)C1CCN(C(=O)C2CC(=O)N(c3ccc(OC)cc3)C2c2ccc(OC)cc2)CC1 (centres undefined),0,-,-,0,0
COc1cc(NC(=O)C/C(C)=N/NC(=O)c2ccccn2)c(OC)cc1Cl,13.1,-,-,0,0
COc1ccc(C(=O)COC(=O)c2ccccc2O)c(OC)c1,12,-,-,0,0
Cc1ccc(-c2c(NC(=O)C3CC3)nc3ncccn23)cc1,0,-,-,0,0
COc1ccc(NS(=O)(=O)c2ccc(NC(=O)c3ccccn3)cc2)cc1,0,-,-,0,0
CC(=O)c1cccc(NC(=O)c2ccc(NS(C)(=O)=O)cc2)c1,0,0,0,0,0
Cc1cccc2nc3ccccc3cc12,0,-,-,0,0
COc1cc(/C=C/c2nnc3c4ccccc4ncn23)cc(OC)c1OC,0,0,0,0,0
COc1ccccc1C(=O)NCC(=O)OCc1csc(-c2ccccc2)n1,0,0,0,0,5.7
CCOc1ccc2nc(SCC(=O)c3cccs3)sc2c1,12.0,4.38,0,0,0
COc1cccc(C(=O)/C=C/Nc2cc(C)ccc2O)c1,0,25.4,0,0,0
Cc1ccc(C=C2C(=O)c3ccccc3C2=O)o1,0,0,0,0,6.3
Cn1c(=O)cc(OCCCC(=O)Nc2cc(-c3ccncc3)ccn2)c2ccccc21,0,-,-,0,0
CCOC(=O)[C@]12CCCC=C1N(CCc1ccc(Cl)cc1)C(=O)[C@@H]2CC(=O)NCCC(C)C,0,-,-,0,0
CC(=O)Nc1ccc2c(c1)Cc1c(F)cccc1-2,11,-,-,0,0
CS(=O)(=O)N1CCN(c2nc3ccc(Cl)cc3s2)CC1,0,-,-,0,0
CC(=O)Nc1ccc(-c2csc(NC(=O)CCNC(=O)c3ccco3)n2)cc1,0,-,-,0,0
SMILES,hgDAF-12 ag,NF-kB expr up,APP 5'UTR act,ssDAF-12 act,hcDAF-12 act
O=C(Nc1ccc(Cl)cc1)Nc1cccc(C(=O)O)c1,11.9,0,0,0,0
CCC1(c2ccc(Cl)cc2)NC(=S)N(c2ccc(C)cc2)N1 (centres undefined),11,0,0,0,6.2
Cc1cc(C)cc(NC(=O)C(=O)NCCCN2CCCC2=O)c1,0,-,-,0,5.8
Nc1c(C(=O)O)cnc2c(-c3ccc(Cl)cc3)cnn12,11.7,4.93,0,1.0,6.4
COc1ccc(S[C@]2(C(=O)N(C)C)CC(=O)N(C(=O)C3CC3)[C@@H]2c2ccc(OC)cc2)cc1,0,-,-,0,0
COC(=O)C1CN(Cc2ccc(F)cc2)CCS(=O)(=O)N1Cc1ccc(F)cc1 (centres undefined),0,-,-,0,0
CC(=O)CC[C@@H]1CC[C@]2(CCCN(C(=O)c3ccc4ccccc4n3)C2)O1,0,-,-,0,0
O=C(CN1C(=O)c2ccccc2S1(=O)=O)NC1CCCCCC1,12.5,0,0,0,0
COc1ccc(-c2cc(C(=O)O)c3ccccc3n2)c(OC)c1,0,0,0,0,0
CCC(=O)Nc1ccc2c(c1)C(=O)N(C)[C@@H]1CC[C@@H](CC(=O)NCCN3CCCCC3)O[C@H]1CO2,0,-,-,0,0
CCCCOc1ccc(C(=O)n2ccc3ccc(-c4ccc5ccn(Cc6ccc(OC)cc6)c5c4)cc32)cc1,0,-,-,0,0
COC(=O)[C@]12C[C@H](CC(=O)NCCCCc3ccccc3)C(=O)N(Cc3cccc4ccccc34)C1=C[C@H](C(C)(C)C)O[C@@H]2C,0,-,-,0,0
CCOc1cccc2c1OC(c1cc(OC)c(OC)c(OC)c1)N1N=C(c3ccc(C)o3)CC21 (centres undefined),-,0,137,-,-
CN1CCN(Cc2coc3c(Cl)cc(Cl)cc3c2=O)CC1,0,-,-,1.3,0
CN(C(=O)c1cc(-c2ccccc2)on1)C1CCCCC1,11,-,-,0,0
CCOc1cc(C2Nc3ccccc3C(=O)N2c2ccccc2)c(Br)cc1OCC(=O)O (centres undefined),0,0,0,0,0
Cc1ccc(NC(=O)CNCc2ccccc2Cl)cc1S(=O)(=O)N(C)C,0,-,-,0,0
O=C(NCCCCCCNC(=O)c1cccs1)c1cccs1,0,0,0,0,0
Clc1ccccc1OCc1nc(-c2ccncc2)no1,0,4.1,194,0,0
O=C(c1cc(-c2ccc(F)cc2)nc2ccccc12)N1CCC1,0,-,-,0,0
Cc1c(C(C)(C(=O)O)c2c(C)n(C)c3ccccc23)c2ccccc2n1C,0,-,-,0,5.7
O=C(COC(=O)/C=C/c1cccs1)Nc1nc(-c2ccccc2)cs1,0,0,0,0,5.8
Cc1ccc(C2=NNC(c3cccc(F)c3)S2)cc1 (centres undefined),17,3.4,165,1.6,14
O=S(=O)(Nc1nc2ccccc2nc1N1CCc2ccccc2C1)c1ccc(Br)cc1,16,0,0,2.4,22
O=C(Nc1ccc2c(c1)OCCO2)C(c1ccnc2ccccc12)n1c(=O)c(-c2ccco2)nc2ccccc21 (centres undefined),0,-,-,1.5,0
SMILES,hgDAF-12 ag,NF-kB expr up,APP 5'UTR act,ssDAF-12 act,hcDAF-12 act
COC(=O)C1CN(Cc2ccc(F)cc2)CCS(=O)(=O)N1Cc1ccc(C(F)(F)F)cc1 (centres undefined),0,-,-,0,0
COc1ccc(C(=O)Nc2ccccc2C(N)=O)cc1,12.6,0,0,0,0
COc1ccc(OC)c(C(=O)c2coc3ccc(OC(C)=O)cc23)c1,0,0,0,0,0
CSc1cnn(CCC#N)c(=O)n1,0,-,-,1.2,6.0
COc1ccc(S(N)(=O)=O)cc1C(=O)OCC(=O)Nc1sccc1C#N,0,-,-,0,0
N/C(=N\OC(=O)C12CC3CC(CC(C3)C1)C2)c1ccccn1,11,0,0,0,0

# Assay outcomes deposited in PubChem by several laboratories.
